Only some compounds are listed: those with a hit (about 3.6% of all), similar ones and a draw of the others.
LDHA block: qHTS assay for inhibitors of human lactate dehydrogenase. L-lactate dehydrogenase A chain (Homo sapiens), P00338. purified LDHA, NADH/diaphorase-resazurin fluorescence; stronger effect = lower value. hit rate 0.15% among 480,000. activity change, % (values are at about 110 or 230 µM); in the data active means activity change below about -30%;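 further: plate controls were DMSO wells for no effect and wells without enzyme for full effect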
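Resorufin fluorescence (ex540/em590), read at 0 and 20 min after diaphorase/resazurin addition, reports the NADH left after a 5 min room-temperature reaction of 2 nM human LDH5 with 0.06 mM NADH and 0.2 mM pyruvate.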
TRHR enhancer: qHTS for Small Molecule Agonists and Allosteric Enhancers of Human TRH Receptor: Primary Screen for Enhancers. Thyrotropin-releasing hormone receptor (Homo sapiens), P34981. TRHR cells, fluo-8 calcium fluorescence, EC20 TRH enhancement. enhancement, % at 2 µM. hit rate 0.66% among 360,000; in the data active means enhancement above about 30%; further: 0% is about no effect
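Enhancer read-out: after compound pinning and an initial kinetic agonist-mode read, an EC20 of TRH (10 nM final) was injected and fluo-8 calcium signal (Ex 480/Em 530) followed at 1 s/cycle for 100 cycles in TRHR-expressing cells.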
D1 PAM: Potentiators of Human D1 Dopamine Receptor: qHTS; D(1A) dopamine receptor (Homo sapiens), P21728; HEK293 TREx D1 cells, calcium flux, dopamine EC20 potentiation; potentiation, % at 10 µM; hit rate 0.036% among 360,000; in the data active means potentiation above about 30%; further: 0% is about no effect
Target sequence (P21728 whole entry, looked up): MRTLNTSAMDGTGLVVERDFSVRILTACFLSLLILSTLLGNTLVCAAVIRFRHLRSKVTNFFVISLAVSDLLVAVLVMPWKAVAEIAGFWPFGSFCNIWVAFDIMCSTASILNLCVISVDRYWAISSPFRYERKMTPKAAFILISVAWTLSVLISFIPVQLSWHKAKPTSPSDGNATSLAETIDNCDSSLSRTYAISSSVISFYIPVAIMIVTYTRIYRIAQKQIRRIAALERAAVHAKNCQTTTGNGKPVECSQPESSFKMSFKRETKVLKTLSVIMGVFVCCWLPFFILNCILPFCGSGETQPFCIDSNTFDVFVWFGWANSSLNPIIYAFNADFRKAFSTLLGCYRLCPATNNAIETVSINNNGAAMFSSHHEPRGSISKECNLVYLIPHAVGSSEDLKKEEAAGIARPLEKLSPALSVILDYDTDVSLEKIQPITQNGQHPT
D1 ag: Allosteric Agonists of the Human D1 Dopamine Receptor: qHTS; HEK293 T-REx D1 cells, calcium flux, agonist mode; hit rate 1% among 360,000; AID 504660, 2011; D(1A) dopamine receptor (Homo sapiens), P21728; activation, % at 2 µM; further: 0% is about no effect
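Inducible HEK293 T-REx D1 cells, force-coupled to calcium signalling, were plated at 4000 cells/well with tetracycline and held overnight at 30 C. After no-wash calcium dye loading, compound-evoked calcium rise over 180 s flagged agonists.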
D1 antag: Antagonist of Human D 1 Dopamine Receptor: qHTS | D(1A) dopamine receptor (Homo sapiens), P21728 | HEK293 TREx D1 cells, calcium flux, dopamine EC80; stronger effect = lower value | activity change, negative = inhibition, % at 10 µM | hit rate 3.2% among 360,000; in the data active means activity change below about -30%; further: on the % scale 0 is the no-effect control and ±100 the full control effect
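Allosteric or orthosteric antagonism assessed as attenuation of the calcium response to EC80 dopamine, added 180 s after compound, in induced HEK293 Trex D1 cells loaded with no-wash calcium dye.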
TRHR agonist: qHTS for Small Molecule Agonists and Allosteric Enhancers of Human TRH Receptor: Primary Screen for Agonists | Thyrotropin-releasing hormone receptor (Homo sapiens), P34981 | hit rate 0.18% among 360,000 | activation, % at 2 µM | TRHR cells, calcium flux fluo-8, FDSS agonist mode; further: 0% is about no effect
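TRHR-expressing cells loaded with fluo-8 calcium dye; 23 nL library compound pin-transferred, kinetic FDSS fluorescence (Ex 480/Em 530) recorded about 180 s for agonist-induced calcium release, before a 10 nM TRH EC20 addition for potentiator mode.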
Active calls of the source: *; · = no result given; ! = not confirmed by another sample. Unless noted, no stated cut-off is given here; in the data, active means activation above about 30%; inactive means the rest.

SMILES	LDHA block	TRHR enhancer	D1 PAM	D1 ag	D1 antag	TRHR agonist
O=C(CSc1nc2ccccc2c(=O)n1CCCN1CCOCC1)c1ccccc1	6	·	·	·	·	·
CCOC(=O)C1(Cc2ccc(OC)cc2)CCN(C(=O)c2cc(C)on2)CC1	0	-2	3	4	-33*	0
CCn1cc(CN2CCC(n3nccc3NC(=O)C3CCCC3)CC2)cn1	0	0	-3	1	-52*	0
O=C(Nc1ccccc1C(=O)N/N=C/c1ccncc1)c1ccccc1	-1	0	-11	3	-32*	0
Cc1ccc(-c2nc(SCC(=O)N3CCCC3c3ccc4c(c3)OCCO4)n[nH]2)cc1 (stereo unspecified)	1	·	·	·	·	·
Cc1ccc(C(=O)CCC(=O)OC(C)C(=O)C23CC4CC(CC(C4)C2)C3)s1 (stereo unspecified)	2	·	·	·	·	·
Cc1ccc(NC(=O)CN(C)S(=O)(=O)c2cccs2)cc1C	-2	10	-8	9	-10	-1
O=c1c2sc3ccccc3c2n(Cc2ccccc2)c(=O)n1CCc1ccccc1	-1	-3	-1	0	-52*	1
CCCCn1c(CCc2ccccc2)nc2cc3[nH]c(=O)c(C(C)C)nc3cc21	-1	-1	-17	2	-82*	0
Cc1cccc(C(C)C)c1NC(=O)c1ccc(CSc2ccccc2)cc1	-2	·	·	·	·	·
Nc1nc(-c2ccccn2)nc(N)c1Cc1ccccc1F	1	3	9	2	26	0
N#CCSc1nc2c(cc1C#N)CCCC2	0	-1	-4	4	-32*	-1
Cc1ccc(S(=O)(=O)N(C)CC(=O)N2CCCCCC2)cc1	-3	33*	4	-4	-2	0
O=[N+]([O-])c1ccc(O)c(N=Cc2sc3ccccc3c2O)c1	5	-1	2	27	16	17
CCOC(=O)c1c(CSC(=N)N)n(-c2ccc(C)cc2)c2cc(Br)c(OC(C)=O)cc12	-8	4	2	39*	25	2
COc1ccc(C(=O)Oc2ccccc2Cl)c(OC)c1	6	·	·	·	·	·
COc1ccccc1N1CCN(/N=C\c2sccc2C)CC1	-4	-6	-4	5	-43*	0
Cc1ccc(C(=O)NC(C)C2CC3CCC2C3)s1 (stereo unspecified)	-7	·	·	·	·	·
O=c1cc(-c2ccccc2)nc(Cc2c(Cl)cccc2Cl)[nH]1	-5	31*	-1	4	30	1
O=C(CCCn1c(SCC(=O)Nc2ccccc2Cl)nc2ccccc2c1=O)NCC1CCCO1 (stereo unspecified)	-6	-9	5	5	-33*	0
COc1ccc(CNC(=O)CCC(=O)c2ccc(F)cc2)cc1OC	-6	·	·	·	·	·
COc1cc(C(=O)Oc2ccccc2)ccc1OCc1c(C)noc1C	-4	5	-9	5	-37*	1
Cc1nc2ccc(Cl)c([N+](=O)[O-])c2nc1C	12	·	·	·	·	·
COC(=O)c1ccc(NC(=O)COC(=O)CCC2CCCC2)cc1	-4	-3	·	13	-41*	0
O=C(/C=C/c1ccc([N+](=O)[O-])cc1)NCCN1C(=O)S/C(=C\c2ccc(F)cc2)C1=O	-5	3	-4	1	-31*	0
SMILES	LDHA block	TRHR enhancer	D1 PAM	D1 ag	D1 antag	TRHR agonist
O=C(CSC1=NC(=O)C(c2ccccc2)C(=O)N1)Nc1ccccc1Cl (stereo unspecified)	-8	0	0	-1	-10	0
CCC(CC)NCc1cccc(Oc2ccccc2)c1	8	·	·	·	·	·
CN1CCc2nc(NC(=O)CCn3c(=O)oc4ccccc43)sc2C1	5	·	·	·	·	·
C/C(=N\NC(=O)c1nnn(-c2nonc2N)c1-c1ccccc1)c1ccco1	-1	23	3	66*	34	14
O=C(Nc1ccccc1F)c1nc(S(=O)(=O)Cc2ccccc2F)ncc1Cl	4	-9	-4	1	-45*	-1
Cc1ccc(OCC(=O)O/N=C(\N)c2ccncc2)c(C)c1	0	9	·	7	-31*	-1
CCc1ccc(-c2nc(SC(C(=O)N(CC)CC)c3ccccc3)n[nH]2)cc1 (stereo unspecified)	0	·	·	·	·	·
Cc1cc(C)cc(C(=O)NCC(=O)N2CCCC2c2ccc(F)cc2)c1 (stereo unspecified)	2	·	·	·	·	·
CC(=O)Nc1ccc(S(=O)(=O)Oc2ccc(C(=S)N3CCC(O)CC3)cc2)cc1	-2	3	-5	6	-9	0
O=C(Nc1cc(Cl)ccc1-n1cncn1)c1ccc(Br)o1	-11	3	-1	1	8	0
CCOC(=O)c1c(C)[nH]c(C)c1S(=O)(=O)NCC(=O)Nc1ccc(CC)cc1	-1	11	-6	6	-35*	0
N#CC1=C(N)OC2=C(CC/C2=C\c2ccc(F)cc2)C1c1ccc(F)cc1 (stereo unspecified)	·	2	7	235*	-58*	42*
CN(CCc1cn[nH]c1)C(=O)CC1C(=O)NCCN1Cc1ccccc1C(F)(F)F (stereo unspecified)	0	-3	0	3	-40*	0
Cc1cc(C)c(-c2cc(C(=O)Nc3cc(C)ccc3C)[nH]n2)c(O)c1	-5	33*	0	4	-23	0
Cc1ccc(NC(=O)CN2C(=O)c3cccnc3Sc3ccccc32)cc1C	-14	33*	-5	-1	-10	-1
COc1cccc(CNC(=O)c2cc3ccccc3[nH]2)c1	-6	·	·	·	·	·
COc1ccc(NC(=O)CSc2nc3ccccc3c(=O)n2CCCN2CCOCC2)c(OC)c1	-8	4	-7	4	-33*	-1
CN(C)CCC=C1c2ccccc2CCc2ccccc21	-7	1	-5	11	-67*	0
Cc1ccc(SCC(=O)OCC(=O)NCc2cccs2)cc1	-1	-1	-2	0	-2	0
CCCCOC(=O)CSc1nc2c(cc1C#N)C(=O)CC(C)(C)C2	-2	-4	3	1	-39*	-1
CCc1ccc(C(=O)Nc2ccc(OC)c(S(=O)(=O)N3CCOCC3)c2)cc1	1	-2	3	5	-7	0

Screening data: PubChem BioAssay, National Center for Advancing Translational Sciences (NCATS)
